# Screening data: PubChem, several laboratories
# Shown are actives, neighbours in structure and some others; about 4.2% of the full set was active somewhere.
# esBAF inh – blocks esBAF chromatin remodeling in mouse ES cells; Bmi1-luciferase knock-in reporter, 24 h; 100% = twice the neutral-well signal; reporter increase, % at 12.5 µM; 350,000 compounds, 2% hits; in the data active = activation above about 40%; inconclusive = no clear call, values can overlap the other calls;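 note: 0% = median of the plate's neutral control wells and 100% = double that signal; a rise in the Bmi1 reporter signal indicates esBAF inhibition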
# GAA850 FXN act – increases GAA850 frataxin promoter reporter activity | activation, % at 6 µM | HEK293 lucGAA850 FXN promoter luciferase reporter, 24 h; percent of 10 µM SAHA response | 360,000 compounds, 0.56% hits;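 active = activation above the average of all compounds screened plus 3 SD, cutoff fixed separately per campaign, cut at about 7.5% in these data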;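 note: 0% = DMSO wells and 100% = 10 µM SAHA wells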
# AHR act – activators of human aryl hydrocarbon receptor | activation, % at 5 µM | 320,000 compounds, 2.5% hits | AHR-responsive luciferase reporter cells, luminescence | P35869; in the data active = activation above about 47%;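 note: 0% = vehicle wells and 100% = reference agonist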
# Target sequence (P35869 whole entry, looked up): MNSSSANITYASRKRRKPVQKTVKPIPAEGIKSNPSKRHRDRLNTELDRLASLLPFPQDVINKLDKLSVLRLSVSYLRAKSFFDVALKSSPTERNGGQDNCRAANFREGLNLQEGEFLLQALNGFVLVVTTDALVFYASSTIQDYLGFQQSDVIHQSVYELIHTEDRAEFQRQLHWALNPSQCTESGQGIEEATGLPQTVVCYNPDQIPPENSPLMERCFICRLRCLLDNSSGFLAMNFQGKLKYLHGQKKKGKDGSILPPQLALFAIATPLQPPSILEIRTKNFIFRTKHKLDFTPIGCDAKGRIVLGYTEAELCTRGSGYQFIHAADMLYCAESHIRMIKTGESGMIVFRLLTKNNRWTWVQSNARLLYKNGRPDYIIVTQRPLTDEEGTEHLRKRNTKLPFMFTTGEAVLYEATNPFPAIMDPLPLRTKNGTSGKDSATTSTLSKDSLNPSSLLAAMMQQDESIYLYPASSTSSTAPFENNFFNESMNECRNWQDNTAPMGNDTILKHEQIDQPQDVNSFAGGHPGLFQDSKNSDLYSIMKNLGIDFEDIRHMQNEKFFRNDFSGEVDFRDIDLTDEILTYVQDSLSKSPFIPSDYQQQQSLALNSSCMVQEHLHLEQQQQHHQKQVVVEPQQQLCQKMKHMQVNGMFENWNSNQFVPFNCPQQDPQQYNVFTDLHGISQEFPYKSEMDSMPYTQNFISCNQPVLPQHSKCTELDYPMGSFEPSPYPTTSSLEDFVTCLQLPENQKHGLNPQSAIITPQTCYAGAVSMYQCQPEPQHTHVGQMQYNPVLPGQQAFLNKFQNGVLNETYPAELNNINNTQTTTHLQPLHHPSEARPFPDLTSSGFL
# MITF act – MITF TRPM1 promoter activation in melanoma cells; activation, % at 12.5 µM; 300,000 compounds, 0.75% hits; SK-MEL-5 TRPM1-promoter luciferase, 24 h; % of positive control, neutral wells = 0; AID 588334;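 active = mean activation of at least 80% with every replicate also reaching 80%; inconclusive = mean reaches 80% but some replicate falls short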;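 note: 0% = neutral control wells and 100% = parthenolide positive control wells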
# Wnt bcat act – activates Wnt/beta-catenin signaling in a reporter cell assay | activator, plate reader | activation, % at 9.35 µM | 300,000 compounds, 1.2% hits | AID 743398; in the data active = activation above about 30%, passing the limit was not always enough; inconclusive = no clear call, values can overlap the other calls;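 note: 0% = neutral control wells and 100% = positive control wells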
# Active calls of the source: *; ? = inconclusive; . = no result shown.
SMILES,esBAF inh,GAA850 FXN act,AHR act,MITF act,Wnt bcat act
C(=N\NCc1ccccc1)/c1ccc2ncccc2c1,.,1.8,12.7,.,30.6*
CCOC(=O)COn1c(-c2cccc(Cl)c2)nc2ccc([N+](=O)[O-])cc21,.,2.5,15.5,86.8*,.
COc1ccc(C(=O)NNC(=O)c2cc3ccccc3cc2O)cc1,.,1.4,7.3,.,7.5
CC(=O)c1ccc(OCc2cc(C(=O)N(C)Cc3ccccn3)no2)cc1,103.8*,2.9,.,99.2*,19.1
Cc1ccc(S(=O)(=O)Nc2ccc3c(c2)C(=O)N([C@H](C)CO)C[C@@H](C)[C@H](CN(C)S(=O)(=O)c2ccc(C)cc2)O3)cc1,4.3,.,.,.,.
C[C@@H]1CN([C@@H](C)CO)C(=O)c2cc(Br)cnc2O[C@@H]1CN(C)C(=O)Nc1ccccc1,-4.3,.,.,.,.
O=C(NC(=S)Nc1ccc2nc[nH]c2c1)c1ccccc1,55.4*,3.2,2.5,101.8*,17.4
COc1ccc(N=Nc2ccc(O)c3ncccc23)cc1,.,4.1,48.0*,-69.2,11.0
Cc1nn(-c2ccc(Br)cc2)c(=O)c2ccccc12,31.4,5.8,56.9*,21.6,41.8*
CCn1nc(C)c(/C=N\NC(=O)c2ccc3c(c2)OCO3)c1C,-1.1,2.2,73.5*,-28.8,-3.7
CC(/C=N/Nc1nnc2c(n1)[nH]c1ccccc12)=C\c1ccco1,8.3,0.7,72.9*,17.6,.
C#CCn1cc(/C=N/Nc2nc3ccccc3[nH]2)c2ccccc21,.,4.9,127.3*,12.4,.
C[C@@H]1CN([C@H](C)CO)C(=O)c2cc(/C=C/c3ccccc3)cnc2O[C@H]1CN(C)Cc1cncnc1,2.4,.,.,.,.
CC1(C(=O)NS(=O)(=O)c2ccc(C#N)cc2)CCN1C(=O)c1cccc(F)c1 (configuration not stated),-1.7,2.8,.,.,49.1*
CCOc1ccc(NC(=O)COC(=O)c2cc([N+](=O)[O-])ccc2N2CCOCC2)cc1,.,-0.1,6.4,3.0,1.2
CN1CCN(c2ccc(NC(=O)c3ccc([N+](=O)[O-])o3)cc2Cl)CC1,-14.7,1.7,2.1,-79.4,-15.8
O=C1C=C(c2ccc3c(c2)OCO3)C[C@@H](c2ccc3c(c2)OCO3)C1,-1.5,3.1,60.9*,21.0,-1.3
Cn1cncc1C#Cc1ccc2cc(CCO)oc(=O)c2c1,9.7,4.9,48.5*,22.6,-0.2
CN(Cc1ccccc1)C(=O)CN1C(=O)c2ccccc2C1=O,-2.2,1.0,0.5,.,0.8
Cc1cc(C)cc(NC(=O)Nc2cccc(S(N)(=O)=O)c2)c1,.,1.9,58.3*,.,-0.1
O=C(Nc1ccccc1N1CCOCC1)c1ccc2ccccc2n1,59.3*,3.5,43.7,.,39.8*
CC(C)(C)c1ccc(C(=O)Nc2ccc([N+](=O)[O-])cn2)cc1,.,3.7,0.0,107.4*,.
O=C(Nc1cccnc1)c1ccc(F)cc1,1.8,4.1,13.9,19.3,-1.4
O=C(Nc1ccc(F)cc1)N[C@@H]1C=C[C@H](CC(=O)N2CCOCC2)O[C@@H]1CO,-3.1,.,.,.,.
N/C(=N\OC(=O)c1cccc(Br)c1)c1ccccc1,6.8,5.8,74.2*,12.4,.
SMILES,esBAF inh,GAA850 FXN act,AHR act,MITF act,Wnt bcat act
Cc1ccc(N2CCN(C(=O)c3cn(CC4CCCCC4)nn3)C(C)C2)cc1 (configuration not stated),.,2.6,16.5,69.6,39.6*
Cc1ccc(-c2nn3c(C)nnc3s2)cc1NC(=O)c1cccnc1,1.6,2.7,13.5,.,0.3
O=c1[nH]c(-c2ccccc2)cnc1-c1ccccc1,.,4.6,1.7,.,37.3*
CSc1ccc(C=NNc2ccc(S(=O)(=O)Nc3ccccc3C(=O)O)cc2[N+](=O)[O-])cc1,-0.8,-0.1,-0.1,-4.6,-2.5
C[C@H](CO)N1C[C@H](C)[C@@H](CN(C)C(=O)NC2CCCCC2)OCCCC[C@H](C)Oc2ccc(NC(=O)Nc3ccccc3)cc2C1=O,15.0,.,.,.,.
Cn1c2ccc(F)cc2c2nc3ccccc3nc21,?,7.5,42.8,-2.7,22.7
Cc1ccc2c(c1)[nH]c1c(=O)n(Cc3ccccn3)cnc12,6.5,4.0,49.1*,2.1,.
O=C(NC(=S)Nc1ccccc1)c1ccc(Br)o1,45.0*,5.1,11.2,53.0,49.9*
CCCn1c(=N)c(C#N)cc2c(=O)n3ccccc3nc21,.,3.0,84.6*,5.6,-4.3
COc1cc(SC)ccc1C(=O)Nc1c(C)cccc1C,.,-0.3,0.8,4.8,-0.6
O=C(NCC(=O)N1CCN(Cc2ccccc2)CC1)c1cccs1,49.0*,3.4,2.8,45.9,-2.3
COc1ccc(/C=C/C(=O)c2ccccc2O)cc1,86.9*,3.0,-4.8,140.7*,.
COc1ccc(C(=O)NN)cc1,10.1,1.1,8.2,-7.1,-0.5
COc1ccc(-c2noc(-c3ccccc3F)n2)cc1,-14.8,4.3,48.0*,33.4,13.9
C[C@@H]1CN([C@@H](C)CO)C(=O)c2cc(NS(C)(=O)=O)ccc2O[C@@H]1CN(C)C(=O)Nc1ccc(C(F)(F)F)cc1,-2.8,.,.,.,.
Nc1c(C(=O)Nc2ccc(F)cc2)sc(=S)n1-c1ccccc1F,53.9*,2.4,-0.2,50.7,5.2
C[C@@H]1CN([C@H](C)CO)C(=O)c2cccc(NC(=O)C3CCOCC3)c2O[C@H]1CN(C)Cc1ccc(Oc2ccccc2)cc1,7.4,.,.,.,.
Cc1ccc(-c2cc(C(=O)N/N=C/c3ccco3)n[nH]2)s1,.,2.5,31.2,18.5,.
CN(C)c1ccc(NC(=O)CCn2c(=S)oc3ccccc32)cc1,.,4.2,59.4*,32.6,-0.2
O=C(/C=C/c1ccccc1)c1ccc2ccccc2c1,68.2*,7.2,.,52.4,-0.5
Cc1ccsc1/C=N/NC(=O)c1sccc1C,11.6,4.3,47.9*,11.1,-3.6
O=C(CSC1CCc2ccccc21)NNC(=O)Nc1ccc(Cl)cc1 (configuration not stated),.,.,.,.,37.6*
Cc1cccc(NC(=S)N/N=C(\c2ccccc2)C(C)C)c1,.,1.9,37.5,10.6,-1.5
CCOc1ccc(NC(=O)c2ccc3c(c2)N(C)CCS3)cc1,72.1*,2.2,.,.,37.4*
CC(C)S(=O)(=O)N1CCCC(c2cc(C(=O)Nc3ccc(F)c(Cl)c3)no2)C1 (configuration not stated),47.9*,-0.3,.,.,31.6*
SMILES,esBAF inh,GAA850 FXN act,AHR act,MITF act,Wnt bcat act
C[C@@H]1CN([C@H](C)CO)C(=O)c2ccccc2-c2ccccc2CO[C@H]1CN(C)S(=O)(=O)c1cn(C)cn1,-4.9,.,.,.,.
C[C@H](O)C#Cc1cnc2c(c1)C(=O)N([C@H](C)CO)C[C@H](C)[C@@H](CN(C)Cc1cccc(F)c1)O2,-1.0,.,.,.,.
COc1ccc(C2CC(c3ccc4ccccc4c3OC(C)=O)=NN2C(C)=O)cc1 (configuration not stated),.,1.0,6.8,.,58.2*
CC(C)(C)c1ccc(OCc2ccc(C(=O)NCc3cccnc3)o2)cc1,?,3.8,17.8,59.3,51.3*
CN(C)CCNc1oc(-c2cccc(Cl)c2)nc1C#N,1.5,-2.2,77.6*,9.2,.
C[C@@H]1CN([C@H](C)CO)C(=O)c2cccc(NC(=O)C3CCCCC3)c2O[C@H]1CN(C)C(=O)Nc1ccccc1,0.9,.,.,.,.
CC(C)n1c(SCC(N)=O)nc2c1c(=O)n(C)c(=O)n2C,-7.3,1.1,3.4,-12.4,-1.4
O=C(c1cccc(-c2nnc(-c3ccccc3)o2)c1)N1CCCCC1,72.4*,3.1,1.4,50.7,.
